Source: PubChem BioAssay
Active and inactive are the calls of the source. Unless noted, how the calls were made is not given here.

Experiments:
[1] = compounds binding Alexa647 anti-His antibody – biochemical, small-molecule microarray, 635 nm fluorescence, artefact control for SMM control protein annotation, primary screen (AID 1128); details: higher = more signal;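 further: score merges feature fluorescence with signal-to-noise for each printed compound spot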
[2] = tested on: Human papillomavirus type 1a E7 protein (residues 1-88); assay: HPV1a E7 small-molecule binders, primary screen, biochemical, small-molecule microarray, residues 1-88, 635 nm (AID 1129); details: small-molecule microarray binding, fluorescence 635 nm; higher = more signal
[3] = target: Focal adhesion kinase 1 (Homo sapiens) (UniProt Q05397); assay: PTK2 protein binding on printed compound slides – biochemical, small-molecule microarray, 635/667 nm fluorescence, BSA, DTT, primary screen (AID 1130); details: 635 nm fluorescence, higher = more signal;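 further: composite of spot emission at 667 nm and signal to noise over triplicate slides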
[4] = tested on: Fibrinogen (Alexa647-labelled); assay: Alexa647-fibrinogen binding to printed small molecules – biochemical, small-molecule microarray, 635/667 nm fluorescence, artefact control for SMM control-protein annotation, profiling panel (AID 1131); details: fibrinogen-A647 binding fluorescence, higher = more signal;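 further: z-score merges 667 nm fluorescence with per-spot signal-to-noise over triplicate slides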
[5] = target: Follistatin (Homo sapiens) (UniProt P19883); assay: FST protein binding to printed compounds – biochemical, small-molecule microarray, 635/667 nm fluorescence, primary screen (AID 1132); details: 635 nm fluorescence, higher = more signal
[6] = target: Fibroblast growth factor 2 (Homo sapiens) (UniProt P09038); assay: basic fibroblast growth factor binding to printed compounds – biochemical, small-molecule microarray, 635/667 nm fluorescence, primary screen (AID 1133); details: FGF2, fluorescence 635/667, higher = more signal
[7] = JC-1 mitochondrial potential readout, lung cancer cells – cell-based, A549, JC-1 fluorescence, basal, 24 h, 100 nL, profiling panel (AID 1138); details: higher = more signal;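 further: A549 lung adenocarcinoma cells under basal conditions with no added stimulus; test concentration not given here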
[8] = tested on: Lefty1; assay: Lefty1 protein binding to printed compounds – biochemical, small-molecule microarray, 635/667 nm fluorescence, primary screen (AID 1139); details: fluorescence 635/667, higher = more signal
[9] = tested on: wheat germ agglutinin (Triticum aestivum), Alexa647-labelled; assay: Alexa647-WGA lectin binding to printed small molecules – biochemical, small-molecule microarray, 635/667 nm fluorescence, artefact control for SMM control-protein annotation, profiling panel (AID 1140); details: WGA-A647 binding, 635 nm fluorescence, higher = more signal;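 further: score merges 667 nm feature emission with signal to noise over triplicate slides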
[10] = target: Luciferin 4-monooxygenase (Photinus pyralis) (UniProt P08659); assay: inhibition of purified Photinus pyralis luciferase – biochemical, luminescence, purified enzyme, 2006 set, primary screen (AID 1141); details: purified firefly luciferase, SteadyGlo luminescence, 30 min; higher = more signal, called active from +8 up or from −8 down;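 further: cell-free assay with purified firefly luciferase at 100 ng per well in PBS; test concentration not given here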
[11] = tested on: Wnt5a (protein binding on small-molecule microarray); assay: small molecules binding Wnt5a protein – biophysical, small-molecule microarray, 635/667 nm fluorescence, primary screen (AID 1142); details: 635 nm fluorescence, higher = more signal;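 further: fluorescence read at 667 nm with signal to noise per printed feature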
[12] = ATP-based viability of Huh7 replicon cells – cell-based, CellTiter-Glo luminescence, basal, 48 h, cytotoxicity control for HCV replication inhibitor project, primary screen (AID 1143); details: higher = more signal, called active from +8 up or from −8 down;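 further: Huh7 hepatoma cells carrying a hepatitis C replication reporter with no stimulus; test concentration not given here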
[13] = Pseudomonas biofilm growth suppression – PAO1 strain, BacTiter-Glo luminescence, LB-PBS, primary screen (AID 1144); details: P. aeruginosa PAO1 biofilm, 12 h, higher = more signal
[14] = basal CRE-LacZ reporter activity in PC12 – cell-based, unstimulated, primary screen (AID 1145); details: no forskolin, luminescence, 4.5 h, higher = more signal, called active from +8 up or from −8 down
[15] = forskolin-driven CRE-LacZ activity in PC12 – cell-based, CRE-LacZ reporter, forskolin-stimulated, primary screen (AID 1146); details: luminescence, 4.5 h, higher = more signal, called active from +8 up or from −8 down;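 further: PC12 cells with 6xCRE LacZ reporter stimulated by forskolin 10 µM; beta-galactosidase reporter signal reflecting CREB driven transcription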
[16] = target: Streptavidin (Streptomyces avidinii) (UniProt P22629); assay: compounds binding control protein streptavidin – biophysical, small-molecule microarray, 635/667 nm fluorescence, artefact control for SMM compound annotation, primary screen (AID 1147); details: higher = more signal;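 further: signal reflects streptavidin binding to arrayed compounds as a control protein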
[17] = probe aInhba binding on compound microarray – biochemical, small-molecule microarray, 635/667 nm fluorescence, primary screen (AID 1148); details: higher = more signal;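 further: score merges 667nm spot fluorescence with signal-to-noise for antibody binding to printed compounds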
[18] = target: Torsin-1A (Homo sapiens) (UniProt O14656); assay: TOR1A wild-type binding on microarray – cell lysate, small-molecule microarray, lysate, 635/667 nm, primary screen (AID 1149); details: COS7 hTOR1A-WT lysate, 635 nm fluorescence, higher = more signal
[19] = target: Torsin-1A (Homo sapiens) (UniProt O14656); assay: torsin A mutant lysate binding on microarrays – cell lysate, small-molecule microarray, COS7 lysate, 635/667 nm fluorescence, primary screen (AID 1150); details: COS7 hTOR1A mutant lysate, 635 nm fluorescence, higher = more signal;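 further: score pools 667 nm emission and signal to noise measuring lysate protein binding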
[20] = tested on: Sonic hedgehog protein (Shh); assay: Sonic hedgehog microarray binding compounds – biochemical, small-molecule microarray, 635/667 nm fluorescence, primary screen (AID 1151); details: 635 nm fluorescence, higher = more signal;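 further: Shh protein binding to compounds spotted on small-molecule microarray slides; score combines spot fluorescence intensity with signal-to-noise across triplicate slides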

Chain of Luciferin 4-monooxygenase (Photinus pyralis) (P08659 whole entry, looked up): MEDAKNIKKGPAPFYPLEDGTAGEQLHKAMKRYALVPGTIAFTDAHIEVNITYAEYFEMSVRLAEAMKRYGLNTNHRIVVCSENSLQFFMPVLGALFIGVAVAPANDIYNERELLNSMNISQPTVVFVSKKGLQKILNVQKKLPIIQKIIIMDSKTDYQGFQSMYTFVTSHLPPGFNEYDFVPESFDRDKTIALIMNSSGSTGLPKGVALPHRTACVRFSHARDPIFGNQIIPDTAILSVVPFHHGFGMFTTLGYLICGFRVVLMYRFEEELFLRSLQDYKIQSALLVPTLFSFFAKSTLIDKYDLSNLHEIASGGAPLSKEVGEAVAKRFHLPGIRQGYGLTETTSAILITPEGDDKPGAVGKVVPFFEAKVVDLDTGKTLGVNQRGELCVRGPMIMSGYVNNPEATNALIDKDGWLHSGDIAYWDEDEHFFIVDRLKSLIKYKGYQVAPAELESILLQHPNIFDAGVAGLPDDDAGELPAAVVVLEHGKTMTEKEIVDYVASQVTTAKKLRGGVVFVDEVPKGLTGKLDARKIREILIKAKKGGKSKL
Chain of Follistatin (Homo sapiens) (P19883 whole entry, looked up): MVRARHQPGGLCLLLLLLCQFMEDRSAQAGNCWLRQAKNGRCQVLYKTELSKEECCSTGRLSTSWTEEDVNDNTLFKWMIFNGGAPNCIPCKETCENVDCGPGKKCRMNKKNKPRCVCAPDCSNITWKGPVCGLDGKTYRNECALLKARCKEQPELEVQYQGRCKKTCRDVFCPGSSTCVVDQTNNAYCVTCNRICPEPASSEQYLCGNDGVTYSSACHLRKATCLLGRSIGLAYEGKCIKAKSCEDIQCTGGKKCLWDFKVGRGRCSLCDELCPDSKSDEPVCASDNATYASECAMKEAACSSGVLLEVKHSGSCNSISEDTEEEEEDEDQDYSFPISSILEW
Chain of Streptavidin (Streptomyces avidinii) (P22629 whole entry, looked up): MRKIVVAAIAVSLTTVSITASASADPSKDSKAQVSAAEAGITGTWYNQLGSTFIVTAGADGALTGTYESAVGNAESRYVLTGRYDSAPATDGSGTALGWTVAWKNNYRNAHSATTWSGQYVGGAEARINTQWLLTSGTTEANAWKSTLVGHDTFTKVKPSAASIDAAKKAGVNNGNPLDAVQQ
Chain of Fibroblast growth factor 2 (Homo sapiens) (P09038 whole entry, looked up): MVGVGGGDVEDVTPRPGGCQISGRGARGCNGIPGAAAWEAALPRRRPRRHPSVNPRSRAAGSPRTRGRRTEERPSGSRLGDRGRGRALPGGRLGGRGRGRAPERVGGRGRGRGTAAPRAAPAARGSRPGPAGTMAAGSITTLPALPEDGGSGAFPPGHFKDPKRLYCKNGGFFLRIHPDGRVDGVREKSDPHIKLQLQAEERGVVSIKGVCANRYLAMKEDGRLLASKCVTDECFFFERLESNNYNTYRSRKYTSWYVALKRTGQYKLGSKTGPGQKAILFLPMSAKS
Chain of Torsin-1A (Homo sapiens) (O14656 whole entry, looked up): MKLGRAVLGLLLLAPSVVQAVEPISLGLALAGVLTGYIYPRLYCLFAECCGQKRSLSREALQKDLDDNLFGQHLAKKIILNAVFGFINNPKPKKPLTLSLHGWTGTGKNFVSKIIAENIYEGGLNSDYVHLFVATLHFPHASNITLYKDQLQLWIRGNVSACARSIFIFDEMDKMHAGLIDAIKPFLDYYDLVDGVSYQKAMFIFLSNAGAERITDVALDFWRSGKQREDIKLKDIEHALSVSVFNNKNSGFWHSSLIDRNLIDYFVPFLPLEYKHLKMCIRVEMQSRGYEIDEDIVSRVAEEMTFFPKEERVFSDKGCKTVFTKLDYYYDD
Chain of Focal adhesion kinase 1 (Homo sapiens) (Q05397 whole entry, looked up): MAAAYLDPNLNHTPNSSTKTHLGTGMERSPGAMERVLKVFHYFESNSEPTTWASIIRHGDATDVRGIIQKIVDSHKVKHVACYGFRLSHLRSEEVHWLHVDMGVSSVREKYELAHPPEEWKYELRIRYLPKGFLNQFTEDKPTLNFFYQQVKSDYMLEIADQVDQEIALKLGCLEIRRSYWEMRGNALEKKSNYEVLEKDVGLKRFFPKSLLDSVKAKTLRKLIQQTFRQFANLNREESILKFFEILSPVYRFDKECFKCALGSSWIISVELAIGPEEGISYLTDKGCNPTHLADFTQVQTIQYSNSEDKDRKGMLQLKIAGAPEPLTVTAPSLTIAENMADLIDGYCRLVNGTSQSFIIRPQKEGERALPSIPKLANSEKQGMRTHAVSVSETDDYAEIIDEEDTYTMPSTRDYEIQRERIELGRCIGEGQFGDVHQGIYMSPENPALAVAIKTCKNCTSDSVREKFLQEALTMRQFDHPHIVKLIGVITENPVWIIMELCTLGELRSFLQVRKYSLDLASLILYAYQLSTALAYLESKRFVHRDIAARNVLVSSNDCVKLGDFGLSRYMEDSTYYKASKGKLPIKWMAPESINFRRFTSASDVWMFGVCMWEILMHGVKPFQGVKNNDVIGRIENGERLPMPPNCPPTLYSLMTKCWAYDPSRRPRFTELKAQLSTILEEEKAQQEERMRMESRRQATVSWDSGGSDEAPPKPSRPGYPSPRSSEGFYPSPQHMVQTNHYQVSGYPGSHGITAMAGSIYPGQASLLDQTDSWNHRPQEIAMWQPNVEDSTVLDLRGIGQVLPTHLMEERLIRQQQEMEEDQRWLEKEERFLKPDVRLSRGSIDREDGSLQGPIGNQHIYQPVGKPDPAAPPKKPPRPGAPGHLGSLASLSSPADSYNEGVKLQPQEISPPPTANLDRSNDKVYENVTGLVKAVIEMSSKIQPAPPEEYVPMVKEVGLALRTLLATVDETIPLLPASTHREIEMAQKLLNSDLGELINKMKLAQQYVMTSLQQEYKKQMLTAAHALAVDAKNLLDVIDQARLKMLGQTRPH

SMILES | composite z-score [1] | composite z-score [2] | composite z-score [3] | composite z-score [4] | composite z-score [5] | composite z-score [6] | z-score [7] | composite z-score [8] | composite z-score [9] | z-score [10] | composite z-score [11] | z-score [12] | z-score [13] | z-score [14] | z-score [15] | composite z-score [16] | composite z-score [17] | composite z-score [18] | composite z-score [19] | composite z-score [20]
C=C(CCCC)/C(=C/C[C@H](OC(C)=O)c1cccc(OCCO)c1)c1cc(C(=O)OC)ccc1OC | -0.799 | -0.426 | -0.325 | 0.33 | 0.0088 | 0.261 | 3.6 | 0.283 | 0.635 | -1.64 (inactive) | -0.229 | -0.845 (inactive) | 0.0689 (inactive) | 12.1 (active) | -0.834 (inactive) | -0.77 | -0.0059 | -0.552 | -0.426 | 0.454
C=CC[C@]1(C(=O)OC)N=C(c2ccc(OCCCO)cc2)O[C@H]1c1ccccc1N=[N+]=[N-] | 3.65 | 1.21 | 1.01 | 0.266 | 1.43 | 1.78 | -0.674 | 1.12 | 0.291 | -11 (active) | 1.2 | -3.62 (inactive) | -1.04 (inactive) | 0.171 (inactive) | -2.05 (inactive) | 0.126 | 0.707 | 0.662 | 1 | 1.68
C[N+](C)(C)CCCCCCNC(=O)[C@@H]1C[C@@H]2C(=O)N[C@@H](Cc3ccccc3)C(=O)N2[C@@H]1c1ccc(O)cc1 | 2.13 | 1.21 | -0.371 | 0.533 | 1.43 | 1.65 | -0.247 | 1.63 | 0.702 | 0.344 (inactive) | 0.42 | -0.267 (inactive) | -0.409 (inactive) | -0.805 (inactive) | -0.327 (inactive) | -0.0442 | -0.0039 | 1.26 | 0.984 | 2.07
COc1ccc([Si](C)(C)[C@@H]2[C@@H](CCO)O[C@]3(C(=O)N(Cc4ccccc4)c4ccc(N5C(=O)c6ccccc6Oc6ccccc65)cc43)[C@H]2C)cc1 | 0.176 | 0.106 | 0.0875 | -0.0507 | 0.0192 | -0.539 | -0.0766 | 0.172 | 0.204 | 0.762 (inactive) | -0.204 | -5.7 (inactive) | -0.332 (inactive) | 1.07 (inactive) | 1.07 (inactive) | -0.059 | -0.128 | -0.642 | -0.32 | 0.459
CC=CC(O)C1C=CC2C(=O)N(C)C(=O)C2N1NC(=O)OC(C)(C)C (stereo not given) | 0.831 | 0.347 | -0.116 | 0.516 | 0.767 | 0.812 | -0.559 | 0.0938 | 0.838 | -0.645 (inactive) | 0.155 | 0.477 (inactive) | 0.433 (inactive) | 1.01 (inactive) | 0.742 (inactive) | 0.32 | 0.038 | 0.831 | 0.229 | 0.0729
